High-throughput results from PubChem BioAssay.
ERa SRC1 inh: ER-alpha (human) coactivator binding inhibition | AID 629 | inhibition, % at 25.6 µM | TR-FRET ER-alpha LBD / SRC-1 peptide, estradiol-bound | hit rate 1.7% among 86,000 | P03372; in the data active means inhibition above about 50%
Target sequence (P03372 whole entry, looked up, the tested form may be a part): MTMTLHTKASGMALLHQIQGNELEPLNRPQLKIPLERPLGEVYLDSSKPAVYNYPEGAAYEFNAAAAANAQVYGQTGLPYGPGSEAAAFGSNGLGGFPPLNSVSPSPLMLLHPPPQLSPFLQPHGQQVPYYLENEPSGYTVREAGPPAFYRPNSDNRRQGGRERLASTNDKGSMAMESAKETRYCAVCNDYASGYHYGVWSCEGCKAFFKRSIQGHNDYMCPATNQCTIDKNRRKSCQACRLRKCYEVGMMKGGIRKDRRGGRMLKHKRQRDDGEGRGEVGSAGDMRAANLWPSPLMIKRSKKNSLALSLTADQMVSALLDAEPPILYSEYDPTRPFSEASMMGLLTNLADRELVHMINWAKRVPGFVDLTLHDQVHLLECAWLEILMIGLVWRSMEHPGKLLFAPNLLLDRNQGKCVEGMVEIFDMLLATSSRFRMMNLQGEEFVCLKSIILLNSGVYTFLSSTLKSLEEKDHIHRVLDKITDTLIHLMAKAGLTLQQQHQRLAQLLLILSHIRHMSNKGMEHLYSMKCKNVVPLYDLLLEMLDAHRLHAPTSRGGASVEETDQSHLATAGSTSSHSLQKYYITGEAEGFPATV
ERb coact inh: ER-beta (human) coactivator binding inhibition. TR-FRET ER-beta LBD / SRC1-Cy5 peptide binding; receptor agonist-loaded with 1 µM estradiol. inhibition, % at 25.6 µM. hit rate 1.3% among 86,000;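 active means compounds whose percent inhibition of the receptor-coactivator binding signal exceeds about 50% in the single-dose screen, limit read from the data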
Mac1 fbg inh: inhibitors of human CD11b/CD18 binding to fibrinogen. P05107+P11215. K562 CD11b/CD18 adhesion to fibrinogen, ATPlite luminescence; Mn2+ added to activate the integrin. inhibition, % at 10 µM. hit rate 0.54% among 93,000. AID 1497;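 active means primary inhibition of 50% or more at 10 µM, then 40% or more on retest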
ERa coact pot: ER-alpha (human) coactivator binding potentiation. AID 639. P03372. TR-FRET ERalpha-LBD/SRC-Cy5 coactivator binding, 2 h; 100 = basal binding, no effect. coactivator binding (% of control), % at 25.6 µM. hit rate 1.3% among 86,000; in the data active means activity above about 200%;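 further: binding measured in presence of low estradiol as agonist stimulus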
CD11b adhes enh: CD11b/CD18-fibrinogen binding enhancement. hit rate 0.07% among 93,000. AID 1499. K562 CD11b/CD18 adhesion to fibrinogen, ATPlite luminescence. activation, % at 10 µM;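 active means 10 µM primary screen giving 50% or more activity, confirmed by 40% or more on retest at that dose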
FAK blocker: FAK (human) kinase inhibition; hit rate 0.84% among 97,000; inhibition, %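 (tested at 7 µM)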; Q05397; AID 727; biochemical FAK kinase activity assay; in the data active means inhibition above about 19%
A number is an active result; i = inactive; nt = not tested or not shown; [ ] = remark or other dose. Shown are actives, neighbours in structure and some others; about 3.5% of the full set was active somewhere.

SMILES	ERa SRC1 inh	ERb coact inh	Mac1 fbg inh	ERa coact pot	CD11b adhes enh	FAK blocker
CCOc1ccc(S(=O)(=O)N2CCN(S(=O)(=O)c3ccc(OCC)cc3)C(C)C2)cc1 (stereo not given)	i	i	i	i	i	nt
COc1ccc(-c2ccc(-c3noc(C(C)C)n3)c(OC)n2)cc1	i	i	i	i	i	i
Nc1nc(-c2ccco2)cs1	i	i	i	i	i	i
CC(C)NC(=O)CSc1nc2ccccc2c(=O)n1CCCOC(C)C	i	i	i	i	i	i
CCCCNC(=O)C(Cc1ccccc1)NS(=O)(=O)c1ccc2c(c1)c(=O)n(C)c(=O)n2C (stereo not given)	85.5[fluorescence artefact?]	i	i	i	i	i
O=C(Nc1ccc(F)cc1F)N1CCCCC1c1cccnc1 (stereo not given)	i	i	i	i	i	i
COc1ccc(C2c3c(ccc4ccccc34)Oc3ncn4nc(Cc5ccc(OC)c(OC)c5)nc4c32)cc1 (stereo not given)	nt	nt	i	nt	i	nt
CCc1ccc(C2C(C#N)=C(N)SC(N)=C2C#N)s1	i	i	i	i	i	nt
O=C(NCc1ccco1)Nc1ccc2snnc2c1	nt	nt	i	nt	i	i
COc1cc(OC)cc(-c2nc(-c3cc4cc(C)ccc4nc3OC)no2)c1	i	i	i	i	i	i
Cc1sc(NC(=O)C2CC=CCC2C(=O)O)c(C(=O)OC(C)C)c1C (stereo not given)	i	i	i	i	i	i
Cc1ccc(C)c(OCC(=O)Nc2nonc2NC(=O)COc2cc(C)ccc2C)c1	63[fluorescence artefact?]	i	i	i	i	i
COc1ccc(C2C(C#N)=C(N)Oc3c2c(C)nn3-c2ccccc2)cc1Cn1nc(C)c([N+](=O)[O-])c1C (stereo not given)	i	i	i	i	51	i
O=S(=O)(Nc1nc2ccccc2nc1NCc1ccco1)c1ccc(Cl)cc1	i	i	nt	i	nt	i
CN(C)c1ccc(-c2nc3ccccc3n2C)cc1	nt	nt	78	nt	i	i
O=C(Nc1nc(-c2ccncc2)cs1)c1ccc(S(=O)(=O)N2CCOCC2)cc1	i	i	i	239	i	i
Cc1ccc(-n2nc3c(c2NC(=O)c2ccc(S(=O)(=O)N4CCOCC4)cc2)CSC3)c(C)c1	i	i	i	i	80	i
CCC(=O)Nc1sccc1C(=O)OC	i	i	i	i	i	nt
COc1ccc(C(=O)Oc2c(CN3CCOCC3)cc(Cl)c3cccnc23)cc1	i	i	i	i	i	i
c1cncc(-c2nc3cc(Cc4ccc5oc(-c6cccnc6)nc5c4)ccc3o2)c1	i	i	i	207[fluorescence artefact?]	i	nt
Cc1ccc(CCNS(=O)(=O)c2cnc[nH]2)cc1	i	70	i	i	i	nt
COc1ccccc1NC(=S)N1CCC(NC(=O)NC23CC4CC(CC(C4)C2)C3)CC1	nt	nt	i	nt	i	i
Cc1c(O)c(CN2CCCC2)cc2c3c(c(=O)oc12)CCC3	i	i	i	i	i	i
CSc1nc2c(c(=O)[nH]1)C(c1cccs1)C1=C(CCCC1=O)N2 (stereo not given)	i	56.2	nt	i	nt	i
O=C(CSc1nnnn1-c1ccc2c(c1)OCCO2)N1CCc2ccccc21	i	i	i	i	i	i
SMILES	ERa SRC1 inh	ERb coact inh	Mac1 fbg inh	ERa coact pot	CD11b adhes enh	FAK blocker
c1nc(N2CCCC2)c2[nH]cnc2n1	i	i	nt	i	nt	34
O=C(Nc1nnc(-c2ccco2)s1)C1CC1	i	i	i	i	i	i
O=S(=O)(NCC(c1ccccc1)N1CCNCC1)c1ccc(Cl)cc1 (stereo not given)	i	i	i	i	i	i
C=C(c1ccc(O)cc1)c1ccc(O)cc1	i	i	i	i	i	i
Cc1nn(-c2ccccc2)c2sc(C(=O)c3c(N)n(C)c(=O)n(C)c3=O)cc12	i	i	i	550	i	nt
O=C(NCCCN1CCCCCC1)C1CC(=O)N(CCc2ccccc2)C1 (stereo not given)	i	i	i	966.1[fluorescence artefact?]	81.8	i
CCC(C)(C)NC(=O)c1ccc2c(c1)N(CC(=O)OC)C(=O)C(C)(C)O2	i	i	i	i	i	i
COc1ccc(Nc2nc(N3CCCC3)c3ccccc3n2)cc1	68[fluorescence artefact?]	i	i	i	i	nt
CC(C)COC(=O)c1cccc2c1-c1ccccc1/C2=N\O	i	i	nt	i	nt	54.7
OCCN1CCN(Cc2cccc(Oc3ccc(Cl)cc3)c2)CC1	i	i	i	i	i	i
CCn1cc(C(=O)Nc2ccccc2C(=O)OC)c(=O)c2ccc(C)nc21	i	i	nt	i	nt	nt
CCOC(=O)C1CCCN(C(=O)c2cc3ncc(Br)cn3n2)C1 (stereo not given)	56.9	60.1[fluorescence artefact?]	i	i	i	i
Cc1cc(C)n2nc(C(=O)OCC(=O)c3cc(C)n(C)c3C)nc2n1	i	51[fluorescence artefact?]	i	i	i	i
Cc1ccc(C)c(-n2nnnc2SCC(=O)c2ccc3c(c2)NC(=O)CO3)c1	i	i	i	232[fluorescence artefact?]	i	i
O=C(c1cc2ncc(Br)cn2n1)N1CCOCC1	i	58.3	i	i	i	i
O=C(c1ccccc1F)N1CCN(S(=O)(=O)c2ccc(S(=O)(=O)N3CCCCC3)cc2)CC1	66.3[fluorescence artefact?]	i	i	i	i	i
CCN(c1ccccc1)S(=O)(=O)c1cc(C(=O)O)ccc1C	75.7	73.8	nt	i	nt	i
CCOC(=O)C1=C(O)/C(=C/c2ccc(CNC(=O)C(=O)Nc3ccc(C)cc3)o2)N=C1C	55[fluorescence artefact?]	i	i	i	i	i
COc1ccc(CCn2c(=N)c(C(=O)NCc3ccco3)cc3c(=O)n4ccccc4nc32)cc1OC	i	i	nt	i	nt	nt
Nc1c(C(=O)Nc2ccccc2F)sc2nc(Cc3ccccc3)cc(C(F)(F)F)c12	nt	nt	i	nt	i	i
CCCCC1CCC(C(=O)Nc2ccccc2)CC1 (stereo not given)	i	i	i	i	i	i
CCOc1ccc(NC(=O)NCCCn2c(C)nc3cc(C)c(C)cc32)cc1	i	i	i	i	i	i
O=C(Nc1nnc(C(F)(F)F)s1)C1COc2ccccc2O1 (stereo not given)	i	i	84	i	i	i
O=C(NCCN1CCOCC1)NC1(C(F)(F)F)Oc2ccccc2O1	i	i	i	617[fluorescence artefact?]	i	i
CCCCOc1ccc(C(=O)NCc2ccccn2)cc1	i	i	i	623[fluorescence artefact?]	i	i
SMILES	ERa SRC1 inh	ERb coact inh	Mac1 fbg inh	ERa coact pot	CD11b adhes enh	FAK blocker
O=C(NCc1ccccc1)c1cccc(COc2ccccc2Cl)c1	nt	nt	i	nt	i	i
Cc1ccc(S(=O)(=O)NCc2ccc3c(c2)cc(C)n3C)cc1	i	i	i	i	i	i
CC(C)CCn1nnnc1C(c1ccc(N(C)C)cc1)N1CCN(C(=O)c2ccco2)CC1 (stereo not given)	i	i	i	i	i	i
COc1ccc(OC)c(N=c2oc3c(OC)cccc3cc2C(=O)NCc2ccco2)c1	75[fluorescence artefact?]	50[fluorescence artefact?]	i	i	i	nt
O=C(CSc1nnc(Nc2ccccc2F)s1)NCc1ccco1	81.4[fluorescence artefact?]	69.3	i	i	i	i
CN(c1ccc(F)cc1)S(=O)(=O)c1ccc2[nH]cc(C(=O)O)c(=O)c2c1	55[fluorescence artefact?]	i	i	i	i	nt
COC(=O)c1ccc2c(=O)n(CCN3CCOCC3)c(SCC(=O)C(C)(C)C)nc2c1	i	i	nt	786[fluorescence artefact?]	nt	i
O=C1CC(c2ccc(F)cc2)Cc2nc(N3CCN(c4ccccc4)CC3)ncc21 (stereo not given)	i	i	i	i	i	i
